Measured values reported in ChEMBL document CHEMBL3433997, “St. Jude Leishmania screening dataset” (2016).

Molecular target: Solute carrier family 2, facilitated glucose transporter member 1 (Homo sapiens) (UniProt P11166)
Experiment: ST_JUDE_LEISH: Cytotoxicity at 2uM final concentration against transgenic Leishmania Mexicana promastigotes LmGLUT1 that are glucose transport deficient and complemented with the human glucose transporter GLUT1. Activity is measured by DNA content using SYBR green in vitro
Format: functional

Sequence of Solute carrier family 2, facilitated glucose transporter member 1 (Homo sapiens) (P11166 whole entry): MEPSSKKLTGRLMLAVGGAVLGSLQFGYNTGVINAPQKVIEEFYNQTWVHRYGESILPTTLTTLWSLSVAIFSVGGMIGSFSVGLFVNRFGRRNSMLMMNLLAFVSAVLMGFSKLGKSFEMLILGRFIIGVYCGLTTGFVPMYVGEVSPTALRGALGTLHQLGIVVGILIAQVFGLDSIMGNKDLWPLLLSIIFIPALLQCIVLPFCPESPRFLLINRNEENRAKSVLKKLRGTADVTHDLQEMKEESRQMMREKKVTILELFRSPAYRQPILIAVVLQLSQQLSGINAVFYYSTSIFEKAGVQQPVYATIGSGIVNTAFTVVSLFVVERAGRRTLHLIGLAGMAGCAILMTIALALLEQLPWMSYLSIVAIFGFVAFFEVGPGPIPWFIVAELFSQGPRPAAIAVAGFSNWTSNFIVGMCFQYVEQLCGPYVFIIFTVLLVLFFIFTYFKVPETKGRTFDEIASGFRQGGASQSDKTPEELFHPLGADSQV

Point of comparison: `COCCOc1ccc(Nc2nccc(-c3c(-c4cccc(NC(=O)c5c(F)cccc5F)c4)nn4ccccc34)n2)cc1F`, inhibition 7.82%. Against it:
- CN1CCN(CC(=O)Nc2cccc(-c3cccc(-c4nc5cc(F)ccc5[nH]4)c3)c2)CC1 — lower, 0.82%
- CC1(C)NC(N)=NC(=N)N1OCc1ccc(-c2ccccc2)cc1 — lower, 6.01%
- Cc1cc(N[C@@H](CC(C)C)C(=O)NCc2cccs2)nc(Nc2ccccc2)n1 — lower, 5.66%
- Cn1nc(C(F)(F)F)c(-c2ccc(F)cc2)c1NC(=O)Nc1ccc(F)cc1 — lower, 3.38%
- SC(=Nc1ccc2c(c1)OCCO2)NN=Cc1ccccn1 — lower, -0.28%
- CCCCCCCCNc1c2ccc(Cl)cc2nc2ccc(OC)cc12 — lower, 7.33%
- COc1cccc(NC(=O)CSc2nc(-c3ccccc3Cl)ns2)c1 — lower, 5.33%
- O=C(NCCCCCN1CCC(c2ccc(O)cc2)CC1)c1ccc(-c2ccccc2)cc1 — lower, 5.44%
- COc1ccc2nccc([C@@H](O)CN3CCC(NCC(=O)Nc4cc(F)cc(F)c4)CC3)c2n1 — higher, 37.8%
- CCCCCCNC(=O)C1Cc2c([nH]c3ccc(F)cc23)C2(CCN(Cc3ccccc3)CC2)N1 (stereo not given) — higher, 12.7%
- Cc1cccn2c(=O)c3cc(C(=O)NC4CCCCC4)c(=N)n(CCCn4ccnc4)c3nc12 — lower, -2.65%
- O=C(Nc1cccc(-c2cccc(-c3nc4ccccc4[nH]3)c2)c1)c1ccncc1 — lower, 4.03%
- c1cncc(Oc2ccc(Nc3ccnc4cc(-c5cccc(CN6CCCCC6)c5)ccc34)cc2)c1 — lower, 3.68%
- O=C(N[C@H](Cc1ccc(Cl)cc1)C(=O)N1CCN(c2ccnc3cc(Cl)ccc23)CC1)[C@H]1Cc2ccccc2CN1 — lower, 0.9%
- O=c1cc(NCCCNCc2cc(F)cc(C(F)(F)F)c2)[nH]c2ccccc12 — lower, -0.27%
- Cc1cccc2nc(-c3cccc(-c4ccc(C(=O)N5CCCCC5C(C)O)cc4)c3)[nH]c12 (stereo not given) — lower, 4.05%
- CN(C(=O)c1cc2c(-c3cncnc3)cccc2[nH]1)c1ccccc1 — lower, 2.07%
- COc1ccc(NC(=O)[C@H](Cc2ccccc2)Nc2nc(NCCN3CCCC3)ncc2C)cc1 — lower, 1.71%
- COc1ccc(CN2CCCC(N3CC4(OC3=O)c3ccccc3-c3ccccc34)C2)c(O)c1 (stereo not given) — lower, 5.47%
- O=C(/C=C/c1ccc(Cl)c(Cl)c1)N1CCC(CCN2CCC(c3c[nH]c4cc5c(cc34)OCO5)CC2)CC1 — lower, 0.05%
- COc1ccc(C2CC(c3cccs3)=NN2C(=O)COc2cccc(C(C)=O)c2)cc1OC (stereo not given) — lower, 0.04%
- CC(C)n1c(CC2CCN(CC3CCN(C(=O)/C=C/c4ccc(Cl)c(Cl)c4)CC3)CC2)nc2ccccc21 — lower, -1.74%
- COc1cc2nc(N(C)CC3COc4ccccc4O3)nc(N)c2cc1OC (stereo not given) — lower, 3.64%
- Fc1ccc2[nH]c(-c3ccc(-c4ccc(CN5CCC(CCN6CCCCC6)CC5)cc4)s3)nc2c1 — lower, 5.18%
- Fc1ccc2[nH]c(-c3ccc(-c4ccc(CN5CCN(c6cnccn6)CC5)cc4)s3)nc2c1 — lower, 2.41%
- Oc1ccc(-c2ccccc2)cc1CN1CCCCC1 — lower, 4.4%
- NC(=O)c1ccc(NCC(=O)Nc2cccc(-c3cccc(-c4nc5cc(F)ccc5[nH]4)c3)c2)cc1 — lower, -0.29%
- CCNc1cc(C(=O)N[C@@H](Cc2ccccc2)[C@H](O)CNC(C)(C)CC(C)(C)C)c(F)c(N2CCCCS2(=O)=O)c1 — lower, -2.27%
- Nc1nc2c(ncn2OC[C@H](CO)OCP(=O)(O)O)c(=O)[nH]1 — lower, 0.43%
- CCN(CC)c1ccccc1CNC(=O)c1cc(Cl)c(N)cc1OC — higher, 9.4%
- CCC1CCCCN1S(=O)(=O)c1ccc(NC(=O)c2cc(C)on2)cc1 (stereo not given) — lower, 2.22%
- CNC(=O)NC1=NC(C)(C)N(OCCCOc2cc(Cl)c(Cl)cc2Cl)C(N)=N1 — higher, 11.5%
- COC(=O)c1ccc(-c2ccc(C(=O)NCC3CCN(c4nc(N)c5cc(OC)c(OC)cc5n4)CC3)cc2)cc1 — lower, 4.1%
- COc1ccc(CC(=O)Nc2ccc(Nc3nc(C)cc(N4CCCC4)n3)cc2)cc1 — higher, 46%
- O=C(/C=C/c1ccc(Cl)c(Cl)c1)NCCCCCCN1CCCN(C(=O)Nc2ccc(Cl)c(Cl)c2)CC1 — lower, 2.36%
- c1ccc(Nc2nc(-c3ccccn3)cs2)nc1 — lower, -0.62%
- CCCCOC(=O)C1=C(C)NC2=C(C(=O)CCC2)C1c1ccc(OC)c(Br)c1 (stereo not given) — lower, 0.77%
- CN(C)C(CNC(=O)c1cc(-c2ccncc2)c(-c2ccc(NC(=O)Nc3cccc(Cl)c3)cc2)o1)c1ccccc1 (stereo not given) — lower, 1.5%
- Clc1ccc(-c2cc(-c3csc(NCCN4CCOCC4)n3)on2)c(Cl)c1 — higher, 12.4%
